Assay outcomes as filed in PubChem.
JMJD2A Tudor: inhibitors of human JMJD2A Tudor domain; AlphaScreen JMJD2A-Tudor / H3K4me3 peptide binding; Potency, µM (titrated, usually from 114 µM), without a hit: at the top dose activity change, negative = inhibition, usual class: inhibitors; hit rate 4.4% among 390,000; AID 504339; further: on the % scale 0 is the no-effect control and ±100 the full control effect; nearly all actives have a fitted effect of over 50% in size
HP1b binding inh: blocks HP1-beta chromodomain binding to methylated histone tails. P83916. AlphaScreen HP1-beta / biotin-H3K9me3 peptide binding. Potency, µM (titrated, usually from 114 µM), for the others: at the top dose activity change, negative = inhibition, most hits filed as inhibitors. hit rate 0.56% among 390,000. AID 540317; further: nearly all actives have a fitted effect of over 70% in size
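Compound inhibition of the preformed complex between 50 nM HP1-beta and 50 nM biotinylated H3K9me3 peptide was read by AlphaScreen. Buffer was PBS pH 7.4 with 0.01% Tween-20. Incubations ran 30 min at room temperature, with 10 ug/mL donor/acceptor beads.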
VDR inhibitor: inhibitors of human vitamin D receptor; AID 504847; Potency, µM, without a hit: max response, negative = inhibition, most hits filed as inhibitors; hit rate 0.93% among 400,000; VDR-SRC2-3 peptide fluorescence polarization, 2 h; further: on the % scale 0 is the no-effect control and ±100 the full control effect
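Two reagent solutions held at 4 deg C in the dark were dispensed, compounds pinned at 23 nl, and the mixture incubated 2 h at room temperature. Read-out: fluorescence polarization of VDR–SRC2-3 peptide binding.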
G9a inh: inhibitors of human histone lysine methyltransferase G9a; Q96KQ7; G9a H3K9 monomethylation, AlphaScreen, 2 h; Potency, µM (titrated, usually from 102 µM), for the others: at the highest dose activity, negative = inhibition, most hits filed as inhibitors; hit rate 8.8% among 350,000; AID 504332; further: on the % scale 0 is the no-effect control and ±100 the full control effect; nearly all actives have a fitted effect of over 75% in size
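Chemiluminescent proximity detection of H3K9 monomethylation, read after 10 min bead incubation in the dark. Reaction: 20 nM G9a, 500 nM biotin-H3K9 peptide, 20 uM SAM cofactor, 2 h, room temperature, following 15 min enzyme-compound preincubation.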
PLK1 PBD inh: inhibitors of human PLK1 polo-box domain binding; AID 720504; Plk1 PBD binding of FITC phosphopeptide, fluorescence polarization; Potency, µM, inactives show max response, negative = inhibition, actives largely listed as inhibitors; hit rate 2.8% among 360,000; P53350; further: series mostly up to about 57 µM; on the % scale 0 is the no-effect control and ±100 the full control effect; nearly all actives have a fitted effect of over 65% in size
BAZ2B block: BAZ2B (human) inhibition; AlphaScreen BAZ2B-H3K14Ac peptide displacement; Potency, µM (titrated, usually from 114 µM), without a hit: top-dose activity change, negative = inhibition, most hits filed as inhibitors; AID 504333; hit rate 4.4% among 360,000; further: on the % scale 0 is the no-effect control and ±100 the full control effect; nearly all actives have a fitted effect of over 60% in size
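BAZ2B (50 nM) with biotin-H3(5-23)K14Ac peptide (50 nM) in PBS pH 7.4, 0.01% Tween-20, preformed 30 min, then compound 30 min at room temperature; top concentration 110uM. AlphaScreen streptavidin donor/nickel chelate acceptor beads (10 ug/mL final), 20 min dark, signal read.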
Numbers without * were called inactive; ? = inconclusive; nt = no result shown; ! = not confirmed by another sample; [ ] = another dose, or the depositor's remark. In the library only some 11% were active in any assay of this set; here they are far more common. The call rests on the fitted dose curve; in most records, active means well fitted curve in the direction sought with a large enough effect; inconclusive means small, poorly fitted or top-dose-only effect, or another doubt; inactive means no such curve, though single readings can be large; an effect the other way counts as inactive or inconclusive. Potency means the concentration at half of the fitted maximal effect.

SMILES	JMJD2A Tudor	HP1b binding inh	VDR inhibitor	G9a inh	PLK1 PBD inh	BAZ2B block
CSc1nsc(/C=C/Nc2ccc(F)cc2F)c1C#N	?	-25.3%	-25.8%	31.6µM*	-13.5%	?
CN1c2ccccc2N(C)C1(C)c1cccc2ccccc12	44.7µM*	?	-27.3%	1.41µM*	-4.3%	?
CCN(CCNC(=O)C1CCN(Cc2nc(-c3ccc(Cl)cc3)oc2C)CC1)c1ccccc1	50.1µM*	?	-3.7%	?	-0.9%	14.1µM*
CCOc1ccc2nc(N3CCCC(C(=O)NCCc4ccc(C)cc4)C3)sc2c1 (configuration not stated)	-2.9%	13.5%	-0.9%	4.9%[59 µM]	nt	-33.2%
Cc1cc(C)n2nc(SCC(=O)c3cc(C)n(-c4cc(C)on4)c3C)nc2n1	-14.7%	3.8%	-2.4%	50.1µM*	-5.6%	?
CC(C)C(NC(=O)CN1C(=O)c2ccccc2C1=O)c1ccccc1 (configuration not stated)	-20.3%	11.4%	16.8%	-6.6%	-4.2%	1.3%
COc1ccc(N/C(=C2\CCCC2=O)C2CCCCC2)cc1	56.2µM*	-11.1%	?	nt	?	nt
C/C(CC1CC(COCCC(C)C)OC1=O)=N\NC(N)=S (configuration not stated)	?	22.3%	3.2%	7.4%[0.501 µM]	-1.1%	?
Oc1ccc(Br)cc1C1C=C(c2ccc3c(c2)OCO3)NC(c2ccc(F)c(Br)c2)N1 (configuration not stated)	?	23.5%	50.1µM*	nt	nt	nt
CCOC(=O)C(C(=O)OCC)C(C[N+](=O)[O-])c1ccccc1 (configuration not stated)	-2.6%	30.6%	-14.6%	8.4%	-8.8%	4.0%
Cc1ccc(S(=O)(=O)NNC(=O)c2snnc2C)cc1	79.4µM*	8.5%	-1.9%	10µM*	1.5%	1.6%
CC(C)(Cc1ccc(O)cc1)NC(=O)SCc1ccccc1	-10.4%	39.2%	-5.5%	nt	-7.8%	12.1%
Cc1ccc(Nc2c(-c3ccccn3)nc3cc(C)ccn23)cc1	39.8µM*	?	22.9%	?	-2.1%	15.8µM*
O=C(Nc1cccc(C(=O)OCc2cc(=O)n3c4c(sc3n2)CCCC4)c1)c1ccccc1	-7.3%	6.9%	-0.2%	15.9%[59 µM]	nt	-2.0%
CCC(C)(CCN1CCOCC1)N(Cc1cc2ccccc2n(C)c1=O)C(=O)C1CCCCC1 (configuration not stated)	-14.3%	nt	nt	nt	nt	nt
COc1ccc(N(CC(O)CN2CCOCC2)S(=O)(=O)c2ccccc2)cc1 (configuration not stated)	-12.4%	-14.0%	16.9%	-8.6%	-2.3%	-7.8%
CCOCc1cnc(C)nc1NCC(=O)c1c(C)n(C)c2ccc(OC)cc12	2.1%	12.6%	-1.9%	14.1µM*	-1.7%	50.1µM*
COc1cccc(CNc2ccccn2)c1O	-18.5%	25.7%	-11.2%	-2.5%[0.501 µM]	-8.1%	3.3%
COc1ccc(CCNC(=O)CSc2nnc(-c3ccccc3)c3ccccc23)cc1OC	-12.8%	15.8%	-3.9%	?	-3.1%	-6.2%
COc1ccc(NC(=O)CN(C)CC(=O)NCC2CCCCC2)cc1	?	17.3%	7.3%	56.2µM*	-0.3%	-0.4%
CCn1c(C(=O)N2CCC(C(=O)NCc3ccc4c(c3)OCO4)CC2)cc2sccc21	?	12.6%	-21.7%	44.7µM*	-2.6%	-35.6%
O=C(O)Cc1c(C(=O)O)[nH]c2ccc(C(=O)O)cc12	-10.7%	33.8%	?	50.1µM*	2.7%	?
COc1ccc(CNC(=O)c2cnc3ccc(C)cn3c2=O)cc1	-18.9%	5.2%	-3.3%	9.1%[59 µM]	nt	8.1%
Cc1nn(-c2ccccc2)c(C)c1/C=N/n1c(-c2ccc(Cl)cc2)n[nH]c1=S	?	-7.2%	-7.9%	5.01µM*	?	-26.8%
Cc1ccc(-c2[nH]ncc2CNCc2ccccc2)cc1	-13.5%	36.3%	-29.0%	nt	nt	nt
SMILES	JMJD2A Tudor	HP1b binding inh	VDR inhibitor	G9a inh	PLK1 PBD inh	BAZ2B block
COc1ccc(C)cc1NC(=O)CCS(=O)(=O)c1cc2c(cc1Cl)NC(=O)CO2	-4.7%	49.1%	-7.6%	-2.4%[59 µM]	-8.8%	-20.2%
Cc1cc(C)n2nc(/C(C#N)=C/c3ccccn3)c(C#N)c2n1	-30.6%	-7.4%	20µM*	?	-26.9%	-33.5%
CC(C)NC(=O)CN1CCN(C(c2ccnc3ccccc23)c2nnnn2-c2ccc3c(c2)OCCO3)CC1 (configuration not stated)	nt	nt	nt	nt	-3.4%	nt
C#CCOCCOCCOCCNc1nc(N2CCN(C(=O)Cn3cc(CC(C)O)nn3)CC2)nc(N2CCN(C(=O)[C@H]([C@@H](C)CC)n3cc(CCCN=C(N)N)nn3)CC2)n1 (some centres not stated)	-7.6%	30.6%	-18.1%	50.1µM*	0.0%	?
COc1ccc(C(C)n2c(C)c3c(C)nnc(C)c3c2C)cc1 (configuration not stated)	?	-14.4%	-7.3%	?	-20.0%	89.1µM*!
O=C(COC(=O)c1ccc(OC(F)(F)F)cc1)Nc1ncccn1	56.2µM*	-13.0%	0.2%	nt	-14.2%	nt
COc1ccc(C2C(C(=O)c3ccc(C)o3)=C(O)C(=O)N2CC2CCCO2)cc1OC (configuration not stated)	0.0%	12.5%	-3.4%	nt	0.1%	?
CCOC(=O)C1=C(C)Nc2ccccc2N=C1NC(=O)c1ccc(Cl)c(S(=O)(=O)N2CCCC2)c1	-30.8%	-5.1%	-2.5%	?	9.5%	nt
CC(=O)c1cnc2nc(SCc3ccccc3)nn2c1C	-4.9%	32.7%	-15.3%	73.7%	0.2%	-4.3%
COc1ccc(NC(C)=[N+](C)CCNS(=O)(=O)c2ccc(Cl)cc2)cc1	25.1µM*	?	21.0%	?	24.5%	56.2µM*
Cc1ccnc(NC(=O)CCC(=O)N(CC(=O)NCc2ccccc2)c2ccc3c(c2)OCO3)c1	-22.9%[11.4 µM]	-13.7%	-3.9%	-17.3%[59 µM]	2.99µM*	-0.4%
CN(N=Cc1ccccc1)C(=S)Nc1ccccc1	nt	nt	nt	nt	-15.8%	nt
NCCNC(=O)c1c(O)c2cccc3c2n(c1=O)CCC3	-10.4%	49.7%	-10.0%	nt	-10.0%	?
Cc1ccccc1P(=O)(c1ccccc1)c1ccccc1C	nt	nt	nt	nt	-4.3%	nt
COC(=O)N1C(=O)[C@@](CC(C)C)(c2ccccc2)N1C(=O)OC	nt	nt	nt	50.1µM*	nt	-31.0%
CCc1ccc2oc(-c3ccc(OC)cc3)cc(=Nc3c(C)n(C)n(-c4ccccc4)c3=O)c2c1	?	?	-3.3%	25.1µM*	0.6%	39.8µM*
COC(=O)c1c(NC(=O)COC(=O)c2ccc(Cl)cc2[N+](=O)[O-])sc2c1CCCCC2	-13.9%	21.2%	1.4%	7.8%[59 µM]	1.2%	-11.6%
O=C(N/N=C/c1cc(Cl)ccc1O)c1ccccc1Br	79.4µM*	22.6%	-6.8%	-34.9%	-18.1%	?
Cc1ccc(S(=O)(=O)N2CCOCC2)cc1NC(=O)CSc1nc(N)cc(N)n1	-11.0%	18.7%	-11.0%	-23.7%	-5.6%	0.8%
CCOc1ccccc1N1CCN(S(=O)(=O)c2ccc3c4c(cccc24)C(=O)N3)CC1	56.2µM*	-16.2%	1.3%	?	-8.6%	50.1µM*
